In PubChem BioAssay (NCATS) one finds Potency, outcome and max response data, which are given here for 6 compounds.

A number with no mark means an inactive call. Records with an inconclusive call do not appear. Activity calls are given as the source filed them. The call rests on the fitted dose curve; in most records, active means well fitted curve in the direction sought with a large enough effect; inconclusive means small, poorly fitted or top-dose-only effect, or another doubt; inactive means no such curve, though single readings can be large; an effect the other way counts as inactive or inconclusive.

The target in experiment [1] is Calcium and integrin-binding protein 1 (Homo sapiens) (UniProt Q99828). Kind of experiment: Primary qHTS for Identification of Calcium Integrin Binding Protein 1 (CIB1) Competitor (AID 1508620).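 Further: GST tagged CIB1 binding a fluorescein labelled alphaIIb integrin peptide tracer; top concentration of the series differs between compounds; on the % scale 0 is the no-effect control and ±100 the full control effect.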 In a few lines: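 CIB1-GST (1 uM final) and compound incubated 15 min at room temperature before adding FITC-alphaIIb peptide tracer (100 nM final). Competition for binding read by fluorescence polarization (ex 480, em 540) after another 15 min at room temperature.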
Sequence of Calcium and integrin-binding protein 1 (Homo sapiens) (Q99828 whole entry, looked up): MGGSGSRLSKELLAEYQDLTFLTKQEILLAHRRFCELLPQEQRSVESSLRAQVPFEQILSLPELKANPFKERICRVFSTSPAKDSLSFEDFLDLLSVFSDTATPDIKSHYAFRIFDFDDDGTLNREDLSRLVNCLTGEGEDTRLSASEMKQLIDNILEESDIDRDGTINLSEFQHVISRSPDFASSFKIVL
For orientation: In qHTS, concentration-response curves come from the screen itself.

Experiment [2] in a line: Primary qHTS for inhibitors of nuclear receptor binding SET domain protein 2 (NSD2) in an isogenic RCH-ACV NSD2 p.E1099K mutant (9B) (AID 1645876). Further: nearly all actives have a fitted effect of over 70% in size. Further: potency means the concentration at half of the fitted maximal effect.
For experiment [3], the target named is Glutathione peroxidase 1 (Homo sapiens) (UniProt P07203). Kind of experiment: Primary qHTS Assay for Inhibitors of Recombinant Selenoprotein Glutathione Peroxidase 1 (GPX1) (AID 1845191). Further: nearly all actives have a fitted effect of over 65% in size. In a few lines:
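10 nM GPX1 + cpd, 30 min RT; start w/ 1 mM GSH, 0.5 mM cumene hydroperoxide, 0.5 mM NADPH, 100 nM GR, 0.01% BSA; buffer 50 mM Tris-HCl pH 7.5, 2 mM EDTA, 150 mM NaCl; Fl 340/450, 0 & 15 min.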

Experiment [4] addresses Phospholipid hydroperoxide glutathione peroxidase GPX4 (Homo sapiens) (UniProt P36969). The experiment can be described thus: Primary qHTS Assay for Inhibitors of Recombinant Selenoprotein Glutathione Peroxidase 4 (GPX4) (AID 1845192). Further: nearly all actives have a fitted effect of over 65% in size. The method in brief: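 NADPH consumption, followed by fluorescence at 340/450 nm between 0 and 15 min, reports GPX4 activity via coupled glutathione reductase (100 nM). Enzyme 200 nM was pre-exposed to compound 30 min; 0.5 mM cumene hydroperoxide and 1 mM GSH served as substrates.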

In experiment [5] the target is Luciferin 4-monooxygenase (Photinus pyralis) (UniProt P08659). The experiment can be described thus: Primary firefly luciferase (FLuc) qHTS assay for identification of artifact compounds. (AID 1845220). Further: nearly all actives have a fitted effect of over 60% in size. The conditions noted are these: outcome: dose series up to 54.1 µM unless noted. In a few lines: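 Compounds sat 15 min at room temperature with 10 uM luciferin and 10 uM ATP (pH 7.6 Tris acetate). Firefly luciferase (10 nM final) was then added, and luminescence was read 5 min later. Data normalized to no-enzyme and DMSO controls were Hill-fitted.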

Experiment [6] relates to Nanoluciferase (engineered Oplophorus gracilirostris luciferase). Kind of experiment: Primary Nanoluciferase (NLuc) qHTS assay for identification of artifact compounds. (AID 1845222).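 Further: 0% = DMSO and -100% = no enzyme.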 The method in brief: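 Luminescence from secreted NLuc (filtered, 1:55-diluted S16 cell medium) read 5 min after Nano-Glo substrate; compounds preincubated 15 min, RT. Hill fits of inhibition normalized to DMSO and no-enzyme.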

Experiment [7] concerns CRL-7250. Kind of experiment: Cytotoxic Profiling of Annotated Libraries Using Quantitative High-Throughput Screening (AID 1296008). Further: nearly all actives have a fitted effect of over 60% in size. Further: potency means the concentration at half of the fitted maximal effect. On max response: on the % scale 0 is the no-effect control and ±100 the full control effect. The conditions noted are these: Five cell lines viability, CellTiter-Glo ATP luminescence, 48-72 h; max response: stronger effect = lower value. In a few lines:
(§1)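 Cytotoxicity was measured as CellTiter-Glo ATP luminescence, read after 10 min at room temperature. Compound treatment of the cells lasted 48 or 72 hr at 37 degrees Celsius in a qHTS format.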
On the technique in general: ATP-based viability assays read luminescence as a measure of living cells.

Experiment [8] concerns HEK293. Described as above. The conditions noted are these: Five cell lines viability, CellTiter-Glo ATP luminescence, 48-72 h; max response: stronger effect = lower value. In a few lines:
as §1

Experiment [9] deals with HaCat. Described as above. The conditions noted are these: Five cell lines viability, CellTiter-Glo ATP luminescence, 48-72 h; max response: stronger effect = lower value. The method in brief:
as §1

For experiment [10], the system named is NIH3T3. The experiment is described as above. The conditions noted are these: Five cell lines viability, CellTiter-Glo ATP luminescence, 48-72 h; max response: stronger effect = lower value. The method in brief:
as §1

Experiment [11] concerns C33A. Kind of experiment: Primary qHTS to identify gynecologic anti-cancer compounds using libraries of approved drugs and bioactive compounds (AID 1345084). Further: nearly all actives have a fitted effect of over 55% in size. Further: potency means the concentration at half of the fitted maximal effect. The conditions noted are these: Gynecologic cancer cell panel viability, ATPlite luminescence, 48 h; series mostly up to 57.5 µM. In a few lines: (§2)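 Luminescence from the ATPlite ATP-monitoring reagent indicates viable cell number; lower signal means cytotoxicity. Cells received compound 16 h after seeding and were exposed for 48 h across five concentrations.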

The subject of experiment [12] is CASKI. The description is as above. The conditions noted are these: Gynecologic cancer cell panel viability, ATPlite luminescence, 48 h; series mostly up to 57.5 µM. The method in brief:
as §2

Experiment [13] concerns Es-2. Described as above. The conditions noted are these: Gynecologic cancer cell panel viability, ATPlite luminescence, 48 h; series mostly up to 57.5 µM. In a few lines: as §2
For experiment [14], the system named is Hek293T. The experiment is described as above. The conditions noted are these: Gynecologic cancer cell panel viability, ATPlite luminescence, 48 h, control line for the selectivity index; series mostly up to 57.5 µM. The method in brief: as §2
Experiment [15] relates to JEG-3. The experiment is described as above. The conditions noted are these: Gynecologic cancer cell panel viability, ATPlite luminescence, 48 h; series mostly up to 57.5 µM. The method in brief:
as §2

The subject of experiment [16] is OV90. The description is as above. The conditions noted are these: Gynecologic cancer cell panel viability, ATPlite luminescence, 48 h; series mostly up to 57.5 µM. The method in brief: as §2
For experiment [17], the system named is PA-1. The description is as above. The conditions noted are these: Gynecologic cancer cell panel viability, ATPlite luminescence, 48 h; series mostly up to 57.5 µM. The method in brief:
as §2

The test system of experiment [18] is Tov-21-G. Described as above. The conditions noted are these: Gynecologic cancer cell panel viability, ATPlite luminescence, 48 h; series mostly up to 57.5 µM. In a few lines: as §2
Experiment [19] deals with Tov112D. The description is as above. The conditions noted are these: Gynecologic cancer cell panel viability, ATPlite luminescence, 48 h; series mostly up to 57.5 µM. In a few lines:
as §2

For experiment [20], the system named is Zika virus NS2B-NS3 protease (linked construct). The experiment can be described thus: Primary screen NINDS Rhodamine qHTS for Zika virus inhibitors (AID 1347160). Further: nearly all actives have a fitted effect of over 55% in size. The method in brief:
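Kinetic fluorescence (Ex 480 nm, Em 540 nm) over 15 min with 1.5 microM Rhodamine110 peptide and 25 nM linked protease.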

Sequence of Glutathione peroxidase 1 (Homo sapiens) (P07203 whole entry, looked up): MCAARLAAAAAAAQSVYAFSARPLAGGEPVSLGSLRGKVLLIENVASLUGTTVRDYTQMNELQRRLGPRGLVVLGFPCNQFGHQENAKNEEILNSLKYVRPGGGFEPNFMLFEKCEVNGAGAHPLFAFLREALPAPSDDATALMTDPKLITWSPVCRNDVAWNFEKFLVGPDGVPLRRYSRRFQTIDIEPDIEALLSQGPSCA
Sequence of Phospholipid hydroperoxide glutathione peroxidase GPX4 (Homo sapiens) (P36969 whole entry, looked up): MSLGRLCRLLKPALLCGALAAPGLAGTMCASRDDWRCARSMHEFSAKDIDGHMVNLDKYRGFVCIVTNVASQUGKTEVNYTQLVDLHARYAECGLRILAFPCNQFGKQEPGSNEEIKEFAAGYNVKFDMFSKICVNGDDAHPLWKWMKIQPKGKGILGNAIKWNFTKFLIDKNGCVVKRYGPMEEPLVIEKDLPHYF

With `C=CCN1CC[C@]23c4c5ccc(O)c4O[C@H]2[C@@H](O)CC[C@@]3(O)[C@H]1C5`, the Potency result in experiment [1], in experiment [2], in [3], in [4], in [6] and in [11] was “inactive” each time. Further, the Potency result in [12], in experiment [13], in experiment [14], in experiment [15], in [16] and in [17] was “inactive” throughout. Moreover, the Potency result in experiment [18] and in [19] was “inactive” throughout. Further, in experiment [5], the result was inactive. For the same compound, the max response was -15.6% in experiment [7], -13.2% in experiment [8], 3.65% in experiment [9] and -28.6% in [10].

Consider `C/C=C(/C)C1C=CC2CC(C)CC(C)C2C1/C(O)=C1\C(=O)NC(CC(C)(O)C(=O)O)C1=O` (stereo unspecified), for which the Potency entry in [1], in [2], in experiment [3], in experiment [4], in experiment [6] and in experiment [11] was “inactive” in each case. Besides, the Potency result in experiment [12], in experiment [13], in experiment [14], in experiment [15], in [16] and in experiment [17] was “inactive” each time. Besides, the Potency entry in experiment [18] and in experiment [19] was “inactive” each time. The outcome in experiment [5] is “inactive [at 25.7 µM]”. Further, the call in experiment [7] was inactive. Also, the max response was -1.39% in experiment [8], -6.03% in experiment [9] and 1.49% in experiment [10].

For `CCC(C)/C=C(C)/C=C/C1=CC2=C(Cl)C(=O)C(C)(OC(C)=O)C(=O)C2=CO1` (stereo unspecified), the Potency result in experiment [1], in experiment [2], in [3], in experiment [4], in experiment [6] and in experiment [11] was “inactive” throughout. In addition, the Potency result in experiment [12], in [13], in experiment [14], in experiment [15], in [16] and in experiment [17] was “inactive” in each case. The Potency entry in [18] and in [19] was “inactive” each time. In [5], the compound was classed as inactive. The max response in experiment [7] is -20%; in experiment [8], -69.1%; in experiment [9], -66.3%; in [10] it was -56.4%.

Turning to `CCC(C)(O)C1(C(=O)O)COC(=O)C1` (stereo unspecified), the Potency result in [20], in experiment [1], in [2], in experiment [3], in experiment [4] and in experiment [6] was “inactive” in each case. In addition, the Potency result in experiment [11], in [12], in experiment [13], in experiment [14], in [15] and in experiment [16] was “inactive” throughout. For the same compound, the Potency entry in experiment [17], in experiment [18] and in [19] was “inactive” each time. In addition, the outcome in experiment [5] is “inactive [at 86.2 µM]”. For the same compound, the max response in experiment [7] was -3.51%; in experiment [8], 0.689%; in [10], -1.83%. Besides, the result in [9] was inactive.

In the case of `CC1CCCC(O)CC(=O)Cc2cc(O)cc(O)c2C(=O)O1` (stereo unspecified), the Potency result in [20], in experiment [1], in experiment [2], in experiment [3], in experiment [4] and in experiment [6] was “inactive” in each case. The Potency entry in experiment [11], in experiment [12], in experiment [13], in experiment [14], in experiment [15] and in [16] was “inactive” in each case. Besides, the Potency entry in experiment [17], in experiment [18] and in experiment [19] was “inactive” each time. In addition, the result in experiment [5] and in experiment [9] was inactive. For the same compound, the max response in experiment [7] was -9.43%; in [8] it was 4.64%; in [10] it was 2.95%.

In the case of `C[C@@H]1CCC/C=C/[C@H]2C[C@@H](O)C[C@@H]2[C@@H](O)/C=C/C(=O)O1`, the Potency entry in experiment [20], in [1], in experiment [4] and in experiment [6] was “inactive” in each case. For the same compound, the Potency in experiment [2] is 290 nM (active); in experiment [7], 206 nM (active); in experiment [8], 920 nM (active); in [9], 259 nM (active); in experiment [10], 4110 nM (active); in [11], 891 nM (active). The Potency in experiment [12] was 1260 nM (active); in [13], 501 nM (active); in experiment [14] it was 1000 nM (active); in experiment [15], 1000 nM (active); in experiment [16] it was 316 nM (active); in [17], 447 nM (active). The values for the Potency in experiment [18] and in experiment [19] were 1120 nM (active) and 1000 nM (active), respectively. Also, the result in experiment [5] was inactive.
